According to PubChem BioAssay (Tox21):
Results filed as inconclusive are left out. Activity calls are given as the source filed them. Unless noted, calls come from the whole dose curve; as a rule, active = well fitted curve in the direction sought with a large enough effect in the repeat runs; inconclusive = weak or mixed curves; inactive = no such curve, though single readings can be large; an effect the other way counts as inactive or inconclusive.

Key:
[1] = qHTS RealTime-Glo MT Cell Viability Assay in HepG2 cells - 32 hour (AID 1224877); note: nearly all actives have a fitted effect of over 55% in size
In short: (§1)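 Compound treatment began 5 h after plating HepG2 cells (600/well) with NanoLuc luciferase and prosubstrate. Plates stayed at 37 C for 40 h; luminescence was captured at six time points, 0 h through 40 h.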

[2] = A CellTox Green Cytotoxicity Assay to monitor cytotoxicity in HepG2 cells - 24 hour (AID 1224878); note: nearly all actives have a fitted effect of over 45% in size; note: potency is the fitted concentration of half-maximal effect
In short: (§2)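 HepG2 cells were seeded together with the CellTox Green dye at 600 cells/well, left 5 h at 37 C/5% CO2, then given compounds in DMSO. Fluorescence from dye bound to dead-cell DNA was read repeatedly over 40 h of treatment at 37 C.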

[3] = A CellTox Green Cytotoxicity Assay to monitor cytotoxicity in HepG2 cells - 40 hour (AID 1224879); note: nearly all actives have a fitted effect of over 40% in size; note: potency is the fitted concentration of half-maximal effect
In short: as §2

[4] = qHTS RealTime-Glo MT Cell Viability Assay in HEK293 cells - 0 hour (AID 1224880); note: top concentration of the series differs between compounds; nearly all actives have a fitted effect of over 45% in size
In short: (§3)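 HEK293 cells mixed with RealTime-Glo reagents (NanoLuc plus cell-permeant prosubstrate) at 600 cells/well, preincubated 5 h at 37 C/5% CO2, then given 23 nL compound in DMSO. Nonlytic luminescence from viable cells was read at 0, 8, 16, 24, 32 and 40 h.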

[5] = A CellTox Green Cytotoxicity Assay to monitor cytotoxicity in HEK293 cells - 32 hour (AID 1224881); note: nearly all actives have a fitted effect of over 40% in size; note: potency is the fitted concentration of half-maximal effect
In short: (§4)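 HEK293 cells premixed with CellTox Green dye were seeded at 600 cells/well and left 5 h at 37 C/5% CO2 before pin transfer of 23 nL compound in DMSO. Fluorescence from dye bound to dead-cell DNA was read during 40 h treatment.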

[6] = A CellTox Green Cytotoxicity Assay to monitor cytotoxicity in HepG2 cells - 0 hour (AID 1224882); note: nearly all actives have a fitted effect of over 35% in size; note: potency is the fitted concentration of half-maximal effect
In short: as §2

[7] = A CellTox Green Cytotoxicity Assay to monitor cytotoxicity in HEK293 cells - 8 hour (AID 1224884); note: nearly all actives have a fitted effect of over 35% in size
In short: as §4

[8] = qHTS RealTime-Glo MT Cell Viability Assay in HepG2 cells - 16 hour (AID 1224885); note: nearly all actives have a fitted effect of over 50% in size
In short: as §1

[9] = qHTS RealTime-Glo MT Cell Viability Assay in HEK293 cells - 24 hour (AID 1224886); note: nearly all actives have a fitted effect of over 50% in size; note: potency is the fitted concentration of half-maximal effect; for activity change, negative = cytotoxicity: top concentration of the series differs between compounds
In short: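 Quantitative high-throughput screen of the Tox21 10K library in HEK293: cells and RealTime-Glo reagents plated together, compound added at 5 h, luminescence monitored through 40 h at 37 C.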

[10] = qHTS RealTime-Glo MT Cell Viability Assay in HEK293 cells - 8 hour (AID 1224887); note: nearly all actives have a fitted effect of over 50% in size; note: potency is the fitted concentration of half-maximal effect; for activity change, negative = cytotoxicity: top concentration of the series differs between compounds
In short: as §3

[11] = A CellTox Green Cytotoxicity Assay to monitor cytotoxicity in HEK293 cells - 16 hour (AID 1224888); note: nearly all actives have a fitted effect of over 35% in size
In short: as §4

[12] = qHTS RealTime-Glo MT Cell Viability Assay in HepG2 cells - 0 hour (AID 1224889); note: nearly all actives have a fitted effect of over 50% in size
In short: as §1

[13] = A CellTox Green Cytotoxicity Assay to monitor cytotoxicity in HepG2 cells - 8 hour (AID 1224890); note: nearly all actives have a fitted effect of over 45% in size; note: potency is the fitted concentration of half-maximal effect
In short: as §2

[14] = qHTS assay to identify small molecule antagonists of the estrogen receptor alpha (ER-alpha) signaling pathway using the BG1 cell line in the presence of 0.1 nM 17-beta-estradiol - cell viability counter screen (AID 1259241); note: nearly all actives have a fitted effect of over 40% in size
In short: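 Measures cytotoxicity alongside the ER-alpha antagonist readout: VM7Luc4E2 cells, charcoal-stripped serum, 0.1 nM 17beta-estradiol final, 22 hr compound incubation at 37C, CellTiter-Fluor fluorescence.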

[15] = qHTS assay to identify small molecule antagonists of the androgen receptor (AR) signaling pathway using the MDA cell line in the presence of 0.5 nM R1881 - cell viability counter screen (AID 1259242); note: nearly all actives have a fitted effect of over 45% in size
In short: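 MDA-kb2 cells (human breast carcinoma, stably carrying MMTV-luciferase reporter) were exposed to compounds with 0.5 nM R1881 (final) for 16 hr at 37C, 0% CO2; viability then read as live-cell protease fluorescence (CellTiter-Fluor, 30 min) in the same wells.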

[16] = target: Androgen receptor (Homo sapiens) (UniProt P10275); assay: qHTS assay to identify small molecule antagonists of the androgen receptor (AR) signaling pathway using the MDA cell line in the presence of 0.5 nM R1881 (AID 1259243); note: nearly all actives have a fitted effect of over 50% in size
Sequence of Androgen receptor (Homo sapiens) (P10275 whole entry, looked up): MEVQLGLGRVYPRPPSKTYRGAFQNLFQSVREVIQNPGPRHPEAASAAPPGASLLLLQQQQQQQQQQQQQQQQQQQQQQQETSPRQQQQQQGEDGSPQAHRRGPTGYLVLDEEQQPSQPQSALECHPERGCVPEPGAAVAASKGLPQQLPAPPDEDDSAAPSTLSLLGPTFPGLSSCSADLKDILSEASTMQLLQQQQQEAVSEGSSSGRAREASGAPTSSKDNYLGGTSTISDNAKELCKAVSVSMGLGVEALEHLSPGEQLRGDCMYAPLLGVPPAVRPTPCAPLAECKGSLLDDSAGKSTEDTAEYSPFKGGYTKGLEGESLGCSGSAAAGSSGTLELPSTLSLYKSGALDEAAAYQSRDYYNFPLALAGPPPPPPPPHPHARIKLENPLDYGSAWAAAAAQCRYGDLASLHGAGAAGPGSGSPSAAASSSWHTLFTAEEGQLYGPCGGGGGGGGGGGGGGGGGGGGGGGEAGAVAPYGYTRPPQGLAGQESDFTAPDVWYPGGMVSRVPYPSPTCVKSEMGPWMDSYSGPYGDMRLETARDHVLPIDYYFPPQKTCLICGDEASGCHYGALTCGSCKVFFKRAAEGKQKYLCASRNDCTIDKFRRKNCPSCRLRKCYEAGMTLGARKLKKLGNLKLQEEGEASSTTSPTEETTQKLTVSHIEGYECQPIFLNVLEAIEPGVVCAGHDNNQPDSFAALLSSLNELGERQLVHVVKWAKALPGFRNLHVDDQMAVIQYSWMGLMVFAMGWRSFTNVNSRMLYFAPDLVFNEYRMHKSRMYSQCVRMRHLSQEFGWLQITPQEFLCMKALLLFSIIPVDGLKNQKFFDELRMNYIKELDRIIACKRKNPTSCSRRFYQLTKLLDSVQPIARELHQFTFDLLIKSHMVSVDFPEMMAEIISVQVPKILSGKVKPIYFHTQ
In short: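 MDA-kb2 human breast carcinoma cells carrying an MMTV-luciferase reporter (AR- and GR-responsive) were plated, rested 5 hr at 37C, dosed with compounds, then stimulated with 0.5 nM R1881 (final) for 16 hr; luminescence was read after ONE-Glo.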

[17] = target: Estrogen receptor (Homo sapiens) (UniProt P03372); assay: qHTS assay to identify small molecule antagonists of the estrogen receptor alpha (ER-alpha) signaling pathway using the BG1 cell line in the presence of 0.1 nM 17-beta-estradiol (AID 1259244); note: nearly all actives have a fitted effect of over 50% in size
Sequence of Estrogen receptor (Homo sapiens) (P03372 whole entry, looked up): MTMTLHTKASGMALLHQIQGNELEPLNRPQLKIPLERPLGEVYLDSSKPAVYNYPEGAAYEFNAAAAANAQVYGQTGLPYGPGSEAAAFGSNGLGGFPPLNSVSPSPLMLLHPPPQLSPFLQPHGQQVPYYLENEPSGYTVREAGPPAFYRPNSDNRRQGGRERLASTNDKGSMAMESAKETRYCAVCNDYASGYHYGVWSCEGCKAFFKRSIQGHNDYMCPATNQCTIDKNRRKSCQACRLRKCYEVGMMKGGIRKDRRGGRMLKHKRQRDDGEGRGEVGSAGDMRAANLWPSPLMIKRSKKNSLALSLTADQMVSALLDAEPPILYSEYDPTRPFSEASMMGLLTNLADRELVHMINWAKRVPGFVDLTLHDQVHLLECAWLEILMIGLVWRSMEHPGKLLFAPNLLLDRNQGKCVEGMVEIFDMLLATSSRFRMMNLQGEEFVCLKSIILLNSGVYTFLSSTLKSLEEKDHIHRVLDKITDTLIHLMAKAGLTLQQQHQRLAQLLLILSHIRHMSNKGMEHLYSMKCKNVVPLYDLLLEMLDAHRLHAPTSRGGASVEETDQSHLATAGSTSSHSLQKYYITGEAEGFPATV
In short: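 VM7Luc4E2 cells (endogenous full-length ER-alpha, stable 4xERE-luciferase) were grown 5 days in phenol red-free medium with charcoal-stripped FBS, then exposed 22 h at 37C to compounds plus 0.1 nM (final) 17beta-estradiol; ONE-Glo luminescence read-out.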

[18] = qHTS assay to identify small molecule HDAC inhibitors (AID 1259364)
In short: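 Wild-type HCT-116 cells were plated overnight, exposed to compounds for 2 h at 37 °C, then given HDAC-Glo class I/II luminogenic reagent for 30 min at room temperature before luminescence was read.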

[19] = A CellTox Green Cytotoxicity Assay to monitor cytotoxicity in HepG2 cells - 32 hour (AID 1224883); note: nearly all actives have a fitted effect of over 50% in size; note: potency is the fitted concentration of half-maximal effect
In short: as §2

[20] = qHTS assay to identify small molecule phospholipidosis (PLD) inducers (AID 1259344; active = well fitted curve in the direction sought with a large enough effect; an effect the other way counts as inactive or inconclusive)
In short: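 Phospholipidosis is scored by imaging LipidTOX-stained pits in HepG2 cells exposed to compound for 24 h at 37 C; pit counts and integrated intensities per well and per cell serve as outputs.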
% is set by controls: 0 for no effect and ±100 for the full control effect.

Cc1c(C(=O)c2c[nH]n(C)c2=O)ccc(S(C)(=O)=O)c1C1=NOCC1
inactive: outcome [1] | Potency [2] | Potency [3] | Potency [4] | Potency [5] | Potency [6] | Potency [7] | outcome [8] | Potency [9] | Potency [10] | Potency [11] | Potency [12] | Potency [13] | outcome [14] | outcome [15] | Potency [16] | outcome [17] | Potency [18]

CC(=O)Nc1ccc(OC(=O)c2ccccc2OC(C)=O)cc1
inactive: outcome [1] | Potency [2] | Potency [3] | Potency [4] | Potency [6] | Potency [19] | Potency [7] | outcome [8] | Potency [9] | Potency [10] | Potency [12] | Potency [13] | outcome [14] | outcome [15] | outcome [17] | outcome [20]

CCCCCCCCCOC(=O)CCCCC(=O)OCCCCCCC
inactive: outcome [1] | Potency [4] | outcome [8] | Potency [9] | Potency [10] | Potency [12] | outcome [14] | outcome [15] | Potency [18]
active: Potency [2] 24.5 µM | Potency [3] 24.5 µM | Potency [5] 24.5 µM | Potency [6] 27.5 µM | Potency [19] 24.5 µM | Potency [13] 38.9 µM

C=CC(=O)OCC1CCCO1 (stereo not drawn)
inactive: outcome [1] | Potency [2] | Potency [3] | Potency [4] | Potency [5] | Potency [6] | Potency [19] | outcome [8] | Potency [9] | Potency [10] | Potency [11] | Potency [12] | Potency [13] | outcome [14] | outcome [15] | outcome [17] | Potency [18]

CN1C[C@@H]2C[C@H]1CN2c1cc2c(cc1F)c(=O)c(C(=O)O)cn2C1CC1
inactive: activity change, negative = cytotoxic [1] 4.04% [at 15.8 µM] | cytotoxicity [2] 0.282% [at 15.8 µM] | cytotoxicity increase [3] 4.83% [at 15.8 µM] | activity change, negative = cytotoxicity [4] -2.3% [at 15.8 µM] | cytotoxicity increase [5] -7.04% [at 15.8 µM] | cytotoxicity [6] 2.16% [at 15.8 µM] | cytotoxicity increase [7] -14% [at 15.8 µM] | activity change, negative = cytotoxic [8] 6.14% [at 15.8 µM] | activity change, negative = cytotoxicity [9] 4.15% [at 15.8 µM] | activity change, negative = cytotoxicity [10] 0.091% [at 15.8 µM] | activity change [11] -3.93% [at 15.8 µM, active compounds read high] | activity change, negative = cytotoxicity [12] 10% [at 15.8 µM] | cytotoxicity increase [13] 6.75% [at 15.8 µM] | activity change, negative = cytotoxicity [14] -8.33% [at 19 µM] | viability change, negative = cytotoxic [15] -2.38% [at 19 µM] | activity change, negative = inhibition [17] -0.393% [at 19 µM] | outcome [20] | activity change, negative = inhibition [18] 2.17% [at 19 µM]

OC[C@H]1O[C@@H](O[C@@H]2[C@@H](CO)O[C@](O)(CO)[C@H]2O)[C@H](O)[C@@H](O)[C@H]1O
inactive: outcome [1] | Potency [2] | Potency [3] | Potency [4] | Potency [5] | Potency [19] | Potency [7] | outcome [8] | Potency [9] | Potency [10] | Potency [11] | Potency [12] | Potency [13] | outcome [14] | outcome [15] | Potency [16] | outcome [17] | outcome [20]

COc1ccc2c(c1)c1c3n2CCN(C)C3=NCC1
inactive: outcome [1] | Potency [2] | Potency [3] | Potency [4] | Potency [5] | Potency [6] | Potency [19] | outcome [8] | Potency [9] | Potency [10] | Potency [11] | Potency [12] | Potency [13] | outcome [14] | outcome [15] | outcome [17] | outcome [20] | Potency [18]

COC(C)(OC)OC
inactive: outcome [1] | Potency [2] | Potency [4] | Potency [5] | Potency [6] | Potency [19] | Potency [7] | outcome [8] | Potency [9] | Potency [10] | Potency [11] | Potency [12] | Potency [13] | outcome [14] | outcome [15] | Potency [16] | outcome [17] | Potency [18]

COC(=O)c1cccc(Cl)c1
inactive: outcome [1] | Potency [3] | Potency [4] | Potency [5] | Potency [6] | Potency [19] | Potency [7] | outcome [8] | Potency [9] | Potency [10] | Potency [11] | Potency [12] | Potency [13] | outcome [14] | outcome [15] | outcome [17]

CCOC(CN1CCN(CC(C)C(=O)c2ccccc2)CC1)c1ccccc1 (stereo not drawn)
inactive: activity change, negative = cytotoxic [1] 0.188% [at 15.8 µM] | cytotoxicity increase [3] -19.9% [at 15.8 µM] | activity change, negative = cytotoxicity [4] 0.0674% [at 15.8 µM] | cytotoxicity increase [5] -3.67% [at 15.8 µM] | cytotoxicity [6] -4.84% [at 15.8 µM] | cytotoxicity increase [19] -18.4% [at 15.8 µM] | cytotoxicity increase [7] -4.22% [at 15.8 µM] | activity change, negative = cytotoxic [8] 0.651% [at 15.8 µM] | activity change, negative = cytotoxicity [12] 0.232% [at 15.8 µM] | cytotoxicity increase [13] -9.59% [at 15.8 µM] | activity change, negative = cytotoxicity [14] -7.75% [at 19 µM] | viability change, negative = cytotoxic [15] -2.37% [at 19 µM] | activity change, negative = inhibition [18] 1.54% [at 19 µM]

O=C1CCCCO1
inactive: outcome [1] | Potency [2] | Potency [4] | Potency [5] | Potency [6] | Potency [19] | outcome [8] | Potency [9] | Potency [10] | Potency [12] | Potency [13] | outcome [14] | outcome [15] | outcome [17] | Potency [18]

O/N=C/C=N/O
inactive: outcome [1] | Potency [3] | Potency [4] | Potency [5] | Potency [6] | Potency [19] | Potency [7] | outcome [8] | Potency [9] | Potency [10] | Potency [12] | Potency [13] | outcome [14] | outcome [15] | Potency [18]

CCCC(CC)c1ccccc1 (stereo not drawn)
inactive: outcome [1] | Potency [2] | Potency [4] | Potency [5] | Potency [6] | Potency [19] | Potency [7] | outcome [8] | Potency [9] | Potency [10] | Potency [11] | Potency [12] | Potency [13] | outcome [14] | outcome [15] | outcome [17] | Potency [18]

CC(=O)CCc1ccc(OC(C)=O)cc1
inactive: outcome [1] | Potency [3] | Potency [4] | Potency [5] | Potency [6] | Potency [19] | Potency [7] | outcome [8] | Potency [9] | Potency [10] | Potency [11] | Potency [12] | Potency [13] | outcome [14] | outcome [15] | outcome [17]

ONc1ccccc1
inactive: outcome [1] | Potency [2] | Potency [4] | Potency [5] | Potency [6] | Potency [7] | outcome [8] | Potency [9] | Potency [10] | Potency [12] | Potency [13] | outcome [14] | outcome [15] | outcome [17]

CC(C)=CCC/C(C)=C/COC=O
inactive: outcome [1] | Potency [2] | Potency [4] | Potency [5] | Potency [6] | outcome [8] | Potency [9] | Potency [10] | Potency [12] | Potency [13] | outcome [14] | outcome [15]

COc1c2occc2c(OC)c2c(=O)cc(C)oc12
inactive: outcome [1] | Potency [3] | Potency [4] | Potency [5] | Potency [6] | Potency [19] | Potency [7] | outcome [8] | Potency [11] | Potency [12] | Potency [13] | outcome [14] | outcome [15] | outcome [20] | Potency [18]
active: Potency [9] 8.49 µM | Potency [10] 9.52 µM
